The results in this text go back to PubChem BioAssay.

SMILES strings stand for the structures. Calls of active or inactive are those of the source.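 How the source made its calls, unless noted: active means inhibition at or above 50% at 10 µM; inactive means inhibition below 50%.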

The nature of assay [1]: inhibitors of TNFa-induced NFkB p65 translocation, primary screen, imaging, HUVEC, MLSMR starter and 10KST1 sets (AID 438;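 active means inhibition above 20% together with a positive visual image hit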;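 further: compound added about 3h40 before a 20 min TNFalpha stimulation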;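 on inhibition: signal is the nuclear over cytoplasmic p65 intensity ratio per well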). As to conditions: HUVEC TNFa-induced p65 nuclear translocation; cell count: measured here: nuclei count (cytotoxicity indicator), at 2.08 µM; inhibition: at 2 µM, stronger effect = higher value, 0% TNFa-plus-vehicle, 100% no-TNFa wells.
Assay [2] can be described thus: reduction of polyQ htt aggregates in cells – imaging, exon1htt(103Q)mCFP cells, high-content imaging, primary screen (AID 483;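 active means visual image review flags a hit and inhibition of aggregation exceeds 20%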;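 further: compound exposure lasted 3 days before fixation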;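 on nuclei count: percent of the per-plate median nuclei count of sample wells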). As to conditions: exon1htt(103Q)mCFP cell line, aggregate imaging, at 2 µM; inhibition of aggregation: stronger effect = higher value; nuclei count: measured here: cell count, toxicity.
The nature of assay [3]: endothelial E-selectin expression blockers – imaging, HUVEC, immunofluorescence, MLSMR starter and 10KST1 sets, primary screen (AID 487;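 active means visually confirmed hit in the image check and inhibition above 20%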;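 on inhibition: signal is fraction of cell area covered by stained E-selectin grains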;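 on nuclei count: 100% = median nuclei count of all wells on the same plate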). The conditions noted are these: HUVEC TNFalpha-induced E-selectin immunofluorescence imaging, at 2 µM; inhibition: stronger effect = higher value; nuclei count: measured here: cell number, toxicity.
For assay [4], the target named is Voltage-gated potassium channel subunit beta-2 (Rattus norvegicus) (UniProt P62483). The assay is described as follows: inhibitors of rat Kvbeta2 reductase activity – biochemical, NADPH fluorescence, primary screen (AID 622;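 active means fluorescence slope higher than the sample average by over 3 SD, cut at about -0.22 in these data, passing the limit was not always enough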;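 further: slope of raw intensity against log time taken from 70 to 1610 s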). The conditions noted are these: recombinant KvBeta, 4-cyanobenzaldehyde reduction, at 10 µM, stronger effect = higher value.
The target is the same in assay [5]. The assay is described as follows: enhancers of rat Kvbeta2 NADPH turnover – biochemical, NADPH fluorescence, primary screen (AID 623;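 active means NADPH fluorescence slope more negative than the mean of all samples by about 3 SD, 99.7% confidence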;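 further: fluorescence intensity change per second fitted from 20 to 320 s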). As to conditions: Recombinant KvBeta, NADPH fluorescence decrease slope, 10 min; at 10 µM; stronger effect = lower value.
Assay [6] addresses Alpha-2C adrenergic receptor (Homo sapiens) (UniProt P18825). The assay is described as follows: compounds altering alpha2C-coupled GIRK flux – cell-based, HEK293 alpha2C/GIRK1/2, thallium flux, primary screen (AID 624;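 active means fluorescence slope after compound addition differing from the mean of all screened samples at 99.7% confidence, in either direction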;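 further: slope of fluorescence ratio to pre-addition baseline per second over 15 to 24 s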). The conditions noted are these: thallium flux BTC fluorescence, at 10 µM, actives lie on both sides.
A short description of assay [7]: blockers of RIG-like receptor reporter activation – cell-based, Sendai virus stimulus, luciferase, 10K MLSCN set, TLR/RLR signaling modifier project, primary screen (AID 602276).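 Further: firefly luciferase from ISG56 promoter only with Renilla not read in this screen; 0% = Sendai virus plus DMSO and 100% = medium plus DMSO without virus.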 As to conditions: HEK293 RL24 IRF3 luciferase reporter, at 10 µM, stronger effect = higher value. For orientation: Reporter assays use an easily measured gene product as a stand-in for the process of interest.

Assay [8] is described as follows: TLR3 IRF3 reporter activation blockers – cell-based, poly I:C stimulus, luciferase, 10K MLSCN set, primary screen (AID 602277;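 active means inhibition of the reporter signal at or above 50%; inactive means inhibition below 50%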). The conditions noted are these: HEK293-TLR3 RL24 IRF3 luciferase reporter, at 10 µM, stronger effect = higher value.

Alpha-2C adrenergic receptor (Homo sapiens), sequence (P18825 whole entry, looked up): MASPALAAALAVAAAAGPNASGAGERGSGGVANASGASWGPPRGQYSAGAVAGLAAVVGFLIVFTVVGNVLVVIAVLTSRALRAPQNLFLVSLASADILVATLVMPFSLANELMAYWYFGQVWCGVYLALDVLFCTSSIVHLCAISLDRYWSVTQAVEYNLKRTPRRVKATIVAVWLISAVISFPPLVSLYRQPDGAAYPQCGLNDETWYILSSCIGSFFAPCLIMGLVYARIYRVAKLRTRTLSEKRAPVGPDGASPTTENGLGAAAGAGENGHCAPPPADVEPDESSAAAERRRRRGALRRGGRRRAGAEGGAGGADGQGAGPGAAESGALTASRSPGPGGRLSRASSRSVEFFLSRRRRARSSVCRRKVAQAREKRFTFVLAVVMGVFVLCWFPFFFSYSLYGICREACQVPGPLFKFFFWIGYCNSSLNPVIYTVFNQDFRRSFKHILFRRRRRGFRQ
Voltage-gated potassium channel subunit beta-2 (Rattus norvegicus), sequence (P62483 whole entry, looked up): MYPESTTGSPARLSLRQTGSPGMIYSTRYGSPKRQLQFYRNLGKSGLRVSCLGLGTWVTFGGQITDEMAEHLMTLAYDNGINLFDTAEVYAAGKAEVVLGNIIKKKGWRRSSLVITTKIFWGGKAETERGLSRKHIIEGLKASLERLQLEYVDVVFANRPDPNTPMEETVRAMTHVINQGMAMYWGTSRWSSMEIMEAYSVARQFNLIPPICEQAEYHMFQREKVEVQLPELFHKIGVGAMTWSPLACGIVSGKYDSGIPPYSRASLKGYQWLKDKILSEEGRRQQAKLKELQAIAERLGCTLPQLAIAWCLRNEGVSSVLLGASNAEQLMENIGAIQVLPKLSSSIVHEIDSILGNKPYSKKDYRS

As usually defined, the inhibition is the relative decrease from the control value, in per cent. With `CCOc1ccccc1NC(=O)CN(C)S(=O)(=O)c1cccc2nsnc12`, the cell count in assay [1] was 671. The inhibition in assay [1] was -16.4% (inactive); in assay [3], -141% (inactive); in assay [7], 15.8% (inactive); in assay [8], 15.6% (inactive). Moreover, the inhibition of aggregation in assay [2] is -5.6% (inactive). The nuclei count in assay [2] worked out at 96.9%; in assay [3], 119%. Also, the fluorescence slope in assay [4] is -0.329 (inactive). The NADPH fluorescence slope in assay [5] is -4.9e-05 (inactive). In assay [6], the slope is 0.00417 (inactive).
Take `CCCSc1nc2c(cnn2-c2ccc(Cl)cc2)c(=O)[nH]1`: in assay [1], the cell count stood at 213. The inhibition in assay [1] is -1.3% (inactive); in assay [3], -40.2% (inactive); in assay [7], 16% (inactive); in assay [8], 14.5% (inactive). Besides, in assay [2], the inhibition of aggregation is -9.2% (inactive). The nuclei count in assay [2] came to 108%; in assay [3] it was 122%. Besides, in assay [4], the fluorescence slope was -0.609 (inactive). Moreover, in assay [5], the NADPH fluorescence slope is -1.8e-05 (inactive). In addition, the slope in assay [6] was 0.011 (inactive).
As for `CC(C)(C)SCCNC(=O)CN1C(=O)c2ccccc2S1(=O)=O`, the cell count in assay [1] came to 625. Also, the inhibition in assay [1] is -4.2% (inactive); in assay [3] it was -29.7% (inactive); in assay [7] it was 3.26% (inactive); in assay [8], -7.98% (inactive). Besides, the inhibition of aggregation in assay [2] is -13.2% (inactive). Moreover, the values for the nuclei count in assay [2] and in assay [3] were 97.6% and 106%, respectively. Also, the fluorescence slope in assay [4] was -0.499 (inactive). For the same molecule, in assay [5], the NADPH fluorescence slope was -8.2e-06 (inactive). Besides, in assay [6], the slope is 0.00704 (inactive).
Take `CC1=C(C(=O)Nc2ccc(F)cc2)C(c2cccc(C)c2)n2nc(CCCO)nc2N1` (stereo not drawn): in assay [1], the cell count worked out at 784. Besides, the inhibition was -3.5% (inactive) in assay [1], -32.3% (inactive) in assay [3], 13.9% (inactive) in assay [7] and 41.1% (inactive) in assay [8]. Also, in assay [2], the inhibition of aggregation is 6.5% (inactive). For the same molecule, the nuclei count in assay [2] was found to be 88.4%; in assay [3] it was 133%. For the same molecule, the fluorescence slope in assay [4] is -0.405 (inactive). Moreover, the NADPH fluorescence slope in assay [5] is -1.6e-05 (inactive). In assay [6], the slope was 0.00457 (inactive).
For the molecule `O=C(CSc1nnnn1-c1ccc(Cl)cc1)NC(=O)Nc1ccc2c(c1)OCCO2`, the cell count in assay [1] stood at 336. Besides, the inhibition was 5.6% (inactive) in assay [1], -86.5% (inactive) in assay [3], -24.8% (inactive) in assay [7] and -57% (inactive) in assay [8]. In assay [2], the inhibition of aggregation is 19.6% (inactive). Moreover, the nuclei count in assay [2] was 84.7%; in assay [3] it was 120%. In assay [4], the fluorescence slope is -0.429 (inactive). Moreover, the NADPH fluorescence slope in assay [5] was -3.6e-05 (inactive). In assay [6], the slope was 0.00808 (inactive).
Turning to `CCOC(=O)c1sc(=NC(=O)c2ccc(OC)c(OC)c2)n(C)c1C`, in assay [1], the cell count was found to be 642. Besides, the inhibition in assay [1] is 10.1% (inactive); in assay [3], 47.2% (inactive); in assay [7], -16.4% (inactive); in assay [8], -82.7% (inactive). In assay [2], the inhibition of aggregation was 3.7% (inactive). In addition, the nuclei count was found to be 93.8% in assay [2] and 75.6% in assay [3]. Further, the fluorescence slope in assay [4] was -0.583 (inactive). In addition, the NADPH fluorescence slope in assay [5] was -2.7e-05 (inactive). For the same molecule, in assay [6], the slope was 0.00657 (inactive).
As for `COc1ccc(S(=O)(=O)N2CCCC(C(=O)NCc3ccccn3)C2)cc1` (stereo not drawn), the cell count in assay [1] is 291. The inhibition was -2.2% (inactive) in assay [1], 1.9% (inactive) in assay [3], 12.7% (inactive) in assay [7] and 35.6% (inactive) in assay [8]. For the same molecule, the inhibition of aggregation in assay [2] was 8.2% (inactive). For the same molecule, the nuclei count in assay [2] turned out to be 72.3%; in assay [3], 76.8%. For the same molecule, the fluorescence slope in assay [4] was -0.477 (inactive). For the same molecule, the NADPH fluorescence slope in assay [5] is -2.4e-05 (inactive). Moreover, the slope in assay [6] was 0.00625 (inactive).
As to `COc1ccc(N(CC(=O)O)S(=O)(=O)c2ccc(OC)c(OC)c2)cc1`, the cell count in assay [1] worked out at 501. In addition, the inhibition in assay [1] was -2.1% (inactive); in assay [3] it was -11.5% (inactive); in assay [7] it was 15.4% (inactive); in assay [8], 22.3% (inactive). In addition, the inhibition of aggregation in assay [2] is -12.1% (inactive). Besides, the nuclei count was determined as 99% in assay [2] and 111% in assay [3]. For the same molecule, the fluorescence slope in assay [4] was -0.475 (inactive). The NADPH fluorescence slope in assay [5] is 6.8e-05 (inactive). Moreover, the slope in assay [6] was 0.00634 (inactive).
Turning to `CCC(C)NC(=O)C1(C)CCC(=O)N1CCc1ccc(OC)c(OC)c1` (stereo not drawn), the cell count in assay [1] amounted to 447. Besides, the inhibition was -5.7% (inactive) in assay [1], 0.6% (inactive) in assay [3], 5.13% (inactive) in assay [7] and 9.44% (inactive) in assay [8]. In assay [2], the inhibition of aggregation was -2.3% (inactive). The nuclei count in assay [2] amounted to 105%; in assay [3], 103%. The fluorescence slope in assay [4] is -0.606 (inactive). Besides, the NADPH fluorescence slope in assay [5] was -8.3e-06 (inactive). Further, the slope in assay [6] was 0.00621 (inactive).
In the case of `COC(=O)CC(C(=O)Nc1cc(C(=O)OC)cc(C(=O)OC)c1)N1CCN(C)CC1` (stereo not drawn), in assay [1], the cell count was 661. Moreover, the inhibition was -7.5% (inactive) in assay [1], -105% (inactive) in assay [3], -2.88% (inactive) in assay [7] and 9.86% (inactive) in assay [8]. For the same molecule, the inhibition of aggregation in assay [2] is -3.2% (inactive). Further, the nuclei count is 99.8% in assay [2] and 107% in assay [3]. The fluorescence slope in assay [4] was -0.547 (inactive). In assay [5], the NADPH fluorescence slope is -4.3e-05 (inactive). In addition, in assay [6], the slope was 0.00646 (inactive).
On to `N#Cc1ccccc1Cn1c(=O)n(Cc2ccc(C(=O)NCc3ccco3)cc2)c(=O)c2sccc21`, for which, in assay [1], the cell count worked out at 865. For the same molecule, the inhibition is -0.6% (inactive) in assay [1], -55.6% (inactive) in assay [3], 11.4% (inactive) in assay [7] and 17.2% (inactive) in assay [8]. In addition, the inhibition of aggregation in assay [2] is 9.3% (inactive). The results for the nuclei count in assay [2] and in assay [3] were 120% and 115%, respectively. The fluorescence slope in assay [4] is -0.577 (inactive). For the same molecule, the NADPH fluorescence slope in assay [5] is -4.1e-05 (inactive). Moreover, in assay [6], the slope is 0.00686 (inactive).
For the molecule `CC(C)=CC(=O)N1CCCc2ccccc21`, in assay [1], the cell count was determined as 308. In addition, the inhibition in assay [1] was -2.8% (inactive); in assay [3], 3.3% (inactive); in assay [7], 16.7% (inactive); in assay [8], 17% (inactive). For the same molecule, the inhibition of aggregation in assay [2] was -5.5% (inactive). The nuclei count in assay [2] stood at 84.6%; in assay [3], 96.7%. Also, the fluorescence slope in assay [4] is -0.606 (inactive). Besides, in assay [5], the NADPH fluorescence slope is -2.8e-05 (inactive). Also, the slope in assay [6] is 0.00337 (inactive).
In the case of `c1cn(CC2(Cn3ccnc3)COC2)cn1`, the cell count in assay [1] was determined as 793. The inhibition in assay [1] is -6.2% (inactive); in assay [3], -2.3% (inactive); in assay [7] it was 14.1% (inactive); in assay [8], 17.6% (inactive). In addition, in assay [2], the inhibition of aggregation was -13.4% (inactive). Besides, the nuclei count in assay [2] amounted to 104%; in assay [3], 105%. Besides, the fluorescence slope in assay [4] is -0.614 (inactive). Besides, the NADPH fluorescence slope in assay [5] is -1.1e-05 (inactive). The slope in assay [6] was 0.00589 (inactive).
